# Experimental data as given in PubChem BioAssay (NCI).
# “And” between values parts separate entries of the source, which are not always exact repeats. Equal values may be shown once. About 83,000 compounds went through this panel and 20% of them were active in at least one assay; those are over-represented in the sample as a whole.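 Each cell line was grown in a 96-well plate and treated with one concentration of compound for 48 hours. Values below 10 were considered active.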 A number with no mark means an inactive call.
# Test system: OVCAR-4 ovarian
# Assay: NCI-60 one-dose screen, 48 h (100 = growth as untreated, 0 = no growth, -100 = all killed)
# Details: 10 µM unless noted
# Description: Growth inhibition of the OVCAR-4 human tumor cell line is measured as a screen for anti-cancer activity. Cells are grown in 96 well plates and exposed to the test compound for 48 hours. Compounds are tested at a single concentration, which is 10^-5 M for most compounds. The reported endpoint is percent growth (GI% or GIPRCNT), where numbers from 0 - 100% represent growth inhibition, and numbers from -100% - 0 represent cell death. For example, a value of 40 represents 60% growth inhibition. A value of 0 means no net growth occurred over the course of the experiment. A value of -40 indicates 40% of cells at the beginning of the experiment died by the end of the experiment. A value of -100 means all cells are dead at the end of the experiment.
# NCI-60 Human Tumor Cell Lines Screen was performed using the standard one-dose NCI protocol, which is described in more detail at https://dtp.cancer.gov/discovery_development/nci-60/default.htm.
# Compounds with GIPRCNT values below 10 were considered active. Activity score was based on GIPRCNT using the following formula: […]
# Score is 0 for GIPRCNT values of 100 or above, 50 for GIPRCNT values of 0, and 100 for GIPRCNT values of -100.
row,Structure (SMILES),growth
1,CC(=O)C(N)Cc1ccccc1 (stereo not given),99.1%
2,CC[C@H](C)[C@H](NC(=O)c1ncccn1)C(=O)N(C)[C@H](C[C@@H](OC(C)=O)c1nc(C(=O)N[C@@H](Cc2ccccc2)C[C@H](C)C(=O)OC)cs1)C(C)C,50.6%
3,C[C@]12CCC(=O)C[C@@H]1CC[C@@H]1[C@@H]2CC[C@]2(C)[C@@H](OC(=O)N(CCCl)N=O)CC[C@@H]12,72.6%
4,C[C@]12CC[C@H]3[C@@H](C[C@@H]4SC(Nc5ccccc5)=N[C@@]45C/C(=N/O)CC[C@]35C)[C@@H]1CCC2=O,88%
5,CC[C@H](CC[C@@H](C)[C@H]1CC[C@H]2[C@@H]3CC[C@H]4C[C@]5(CC[C@]4(C)[C@H]3CC[C@]12C)OO[C@](C)(C(F)(F)F)O5)C(C)C,88.4%
6,CC[C@H](C)[C@H](NC(=O)[C@H]1CCCCN1C)C(=O)N(C)[C@H](CCc1nc(C(=O)N[C@@H](Cc2ccccc2)C[C@H](C)C(=O)O)cs1)C(C)C,43.8%
7,CCC(=O)C(CC(C)N1CCCCCC1)(c1ccccc1)c1ccccc1 (stereo not given),84.2%
8,COc1cc2c(cc1OC)[C@@H]1C(=O)c3ccc4c(c3O[C@@H]1CO2)C[C@H](C(C)C)O4,42.3%
9,Nc1ccc(S(=O)(=O)F)cc1,130%
10,Cc1cc(N(CCCl)CCCl)ccc1/C=N\NC(=O)c1cccnc1,93.2% and 80.5%
11,O=[N+]([O-])c1cc(Cl)c(Cl)c([N+](=O)[O-])c1Cl,29.3%
12,Clc1ccc(COC(Cn2ccnc2)c2ccc(Cl)cc2Cl)c(Cl)c1 (stereo not given),49% and 63.2%
13,CCC(Br)(CC)C(=O)NC(N)=O,101%
14,O=S1(=O)OCCO1,99.4%
15,C=C[Se]CC(=O)/C=C/c1ccccc1,95.3%
16,C[C@]12C[C@H](c3ccoc3)OC(=O)[C@H]1CC[C@@]1(C)[C@@H]2[C@H]2C=C[C@]1(O)C(=O)O2,93.7%
17,CN1CCc2cc3c(cc2C1O)OCO3 (stereo not given),108%
18,CO[C@H]1[C@H](O[C@@H]2C[C@@H]3C/C=C/C(=O)O[C@@H](CO)C[C@H](O)[C@@H]4C[C@H](C)[C@H](C/C=C\C=C\[C@H](C)C[C@H](C2)O3)O4)O[C@@H](C)[C@H](O)[C@H]1O,30.1%
19,COc1ccn(C)c(=O)c1C#N,114%
20,COC(=O)C1=CCCN(C)C1,107% and 101%

row,Structure (SMILES),growth
1,O=CC1(c2ccccc2)CCN(Cc2ccccc2)CC1,103%
2,C[C@]12CC[C@H]3[C@@H](C[C@@H]4SC(Nc5cccc(F)c5)=N[C@@]45CC(=O)CC[C@]35C)[C@@H]1CCC2=O,59.2%
3,CC1=CC(=O)CCC12CCOC2=O (stereo not given),93.8%
4,O=C(O)C1C(C(=O)O)C2(Cl)C(Cl)=C(Cl)C1(Cl)C2(Cl)Cl (stereo not given),105% and 110%
5,CCC1(CCSC#N)C(=O)NC(=O)NC1=O,91.4%
6,COc1cc(C=C2C(=O)NC(=O)NC2=O)ccc1O,101%
7,C=CCOC(=O)C(Br)CC (stereo not given),108%
8,C[C@@H]1C/C=C\C(=O)O[C@H](/C=C/C#C/C=C/C(C)(C)[C@@H](O)c2cccc(O)c2Br)[C@@H](C)/C=C/[C@H](C)C[C@H](OC(N)=O)C1,50.3%
9,CN1[C@@H](CC(=O)c2ccccc2)CCC[C@H]1CC(=O)c1ccccc1,107%
10,O=C(NC1=NCC[Se]1)c1ccccc1O,71.1%
11,Cc1cc[c-]cc1.Fc1c[c-]c(-c2ccccn2)c(F)c1.[Pt+2].c1ccc([PH+](c2ccccc2)c2ccccn2)cc1,57.1%
12,Cc1cc(N)ccc1N,104%
13,N#CC(N)c1ccccc1 (stereo not given),110%
14,Cc1ccc(P(=O)(O)O)cc1,101%
15,O=C(O)c1ccc(=O)[nH]c1,111% and 106%
16,CC/C(=C(\c1ccc(OCCN2CCOCC2)cc1)c1ccc(OC(=O)Cc2ccccc2)cc1)c1ccc(Cl)cc1,120%
17,C/C(=C(\c1ccc(OCCN2CCOCC2)cc1)c1ccc(OC(=O)Cc2ccccc2)cc1)c1ccc(Cl)cc1,98.5%
18,Cc1nc2ccccc2c(=O)n1-c1ccccc1F,99.3%
19,C/C=C(/C)C(=O)O[C@H]1CC[C@@]2(C)[C@@H]3CC[C@H]4[C@]5(O)C[C@H](O)[C@@]6(O)[C@@H](CN7C[C@@H](C)CC[C@H]7[C@@]6(C)O)[C@]5(O)C[C@@]42O[C@@]13O,102%
20,CC[C@H](C)[C@H](NC(=O)CN(C)C)C(=O)N(C)[C@H](C[C@@H](OC(C)=O)c1nc(C(=O)NC23CC(C(=O)OC)(C2)C3)cs1)C(C)C,47.9%
